# Records with an inconclusive call do not appear. A call without a number means that no potency is given here. Calls of active or inactive are those of the source. The call rests on the fitted dose curve; in most records, active means well fitted cell-killing curve with a large enough effect; inconclusive means small, poorly fitted or top-dose-only effect; inactive means no such curve, though single readings can be large or run the other way. *1 amine or outer side, *2 acyl side, *3 side chain or, on linkers, in order; H or OH if unused. Where a SMILES comes first, the peptide text is derived from it. Bridges are numbered along the chain shown (N, C = ends). [ ]: non-standard residue; d: D form. The star is where a group is joined. ξ: configuration not given here. X10 = NC1=NCCC(C(N[*:1])C(=O)[*:2])N1; ΔAla(3-NHCONH2) = NC(=O)NC=C(N)C(=O)O; ξβ3hOrn = NCCCC(N)CC(=O)*; Dap = NC[CH](N)C(=O)O
# Assay: qHTS of pediatric cancer cell lines to identify multiple opportunities for drug repurposing: Primary screen for SK-N-SH cells (AID 1347098); further: nearly all actives have a fitted effect of over 65% in size
# Conditions: SK-N-SH viability, CellTiter-Glo luminescence, 48 h; series mostly up to 57 µM
# Excerpt: Drug repurposing or repositioning has been offered as a strategy for drug development in oncology programs. This approach has special potential for childhood cancers and other rare or orphan diseases, where the expected return on new drug development has been a disincentive to pharmaceuticals.
# In this project we exploit the poly-pharmacology of drugs to discover new indications via phenotypic screening of a panel of 19 well-characterized cell lines derived from solid tumors seen in children and adolescents. The goal is to identify approved drugs with previously unrecognized anticancer properties that has the potential to reveal new mechanisms and biological processes involved in carcinogenesis or drug resistance. We employed a titration-based paradigm (quantitative high-throughput screening or qHTS), where all compounds were tested at multiple concentrations for their effect on cell viability. Concentration-response curves (CRCs) were derived directly from the primary screen, and both potency and efficacy values were used to identify compounds with robust bioactivity profiles. We screened the NIH Chemical Genomics Center (NCGC) Pharmaceutical Collection (NPC) and Mechanism Interrogation Plate (MIPE) small molecule collections of approved and investigational compounds against these cell lines; and measured metabolically active cells after 48 hours of compound treatment as a proxy for cell viability.
# Assay Submitter: Nathalia J. Martinez, National Center for Advancing Translational Sciences, National Institutes of Health, Rockville, MD, USA; email: natalia.martinez@nih.gov
# [1] Shen, M et al. Quantitative high-throughput phenotypic screening of pediatric cancer cell lines identifies multiple opportunities for drug repurposing. Oncotarget 2017 Dec 19;9(4):4758-4772. PMID 29435139.
# The cells were obtained from University of North Carolina (UNC), Pediatric Preclinical Testing Program (PPT), and Coriell Institute (CI).
# qHTS cell viability assay:
# Cells were assayed in growth media at a density of 500-1,000 cells/well. Five microliters of cells were dispensed into 1,536-well, white, solid-bottom, TC-treated plates (Greiner Bio One) using a multidrop dispenser and incubated at 37 degrees C, 5% CO2, under a humidified atmosphere for 5 hours. Twenty-three nanoliters of compounds and controls (neutral control DMSO or positive control bortezomib at final concentration of 2.3 µM) were subsequently transferred by Kalypsys pintool. For primary screens, the MIPE collection was tested at 11-point dilutions (final concentrations range from 0.78 nM to 46 µM) and the NPC collection at 8-point dilutions (final concentrations range from 0.59 nM to 46 µM). Compounds tested in follow-up screens were assayed at 11-point dilutions. Cells were incubated for 48 hours, followed by addition of 3 µL of CellTiter-Glo (Promega). After a 15 min incubation at room temperature, samples were analyzed for luminescence intensity using a ViewLux High-throughput CCD imager equipped with clear filters.
# Potency means the concentration at half of the fitted maximal effect.
Structure (SMILES),Potency,"activity change, negative = cytotoxic"
COC(=O)/C=C(/C)N,inactive,–
O=C(O)C1CCC1,inactive,–
Cc1onc(-c2c(Cl)cccc2Cl)c1C(=O)Cl,inactive,–
COc1ccccc1OCC1CNC(=O)O1 (stereo not given),inactive,–
CN(C)[C@@H]1C(=O)C(C(N)=O)=C(O)[C@@]2(O)C(=O)C3=C(O)c4c(O)cccc4C[C@H]3C[C@@H]12,inactive,–
O=C(CCCCCCCCC#CI)Oc1ccccc1,inactive,–
Cc1cc(CCCOc2c(C)cc(-c3noc(C(F)(F)F)n3)cc2C)on1,inactive,–
CC(C)C[C@@H]1[C@H](c2ccccc2)OC(=O)N1CCCN1CCCCCC1,inactive,–
CCCOc1ccc2c(c1)CC[C@@H]1[C@@H]2CC[C@]2(C)C(OC)CC[C@@H]12 (stereo not given in full),inactive,–
CC(NN)c1ccccc1 (stereo not given),inactive,–
CC(=O)OCC(=O)[C@@]1(O)CCC2C3CCC4=CC(=O)CC[C@]4(C)C3[C@@H](O)C[C@@]21C (stereo not given in full),inactive,–
C[C@@H]1C[C@H]2[C@@H]3CCC4=CC(=O)C=C[C@]4(C)[C@@]3(F)[C@@H](O)C[C@]2(C)[C@@]1(O)C(=O)COC(=O)c1ccncc1,inactive,–
COC(=O)[C@H]1[C@H]2C[C@@H]3c4[nH]c5cc(OC)ccc5c4CCN3C[C@H]2C[C@@H](OC(=O)/C=C/c2ccc(O)c(OC)c2)[C@@H]1OC,21.7 µM (active),–
CCNC(=O)NCCCOc1cccc(CN2CCCCC2)c1,inactive,–
NCCCC(N)CC(=O)NCC1NC(=O)C(CO)NC(=O)C(N)CNC(=O)C(C2CCN=C(N)N2)NC(=O)C(=CNC(N)=O)NC1=O (stereo not drawn) (H-[Dap]S[Dap](ξβ3hOrn)[ΔAla(3-NHCONH2)][X10]; lactam 1-C; configuration not given here),–,-4.49% [at 0.741 µM] (inactive)
OC(CCCN1CCCCC1)(c1ccccc1)c1ccccc1,inactive,–
CCCCCC1Nc2cc(C(F)(F)F)c(S(N)(=O)=O)cc2S(=O)(=O)N1 (stereo not given),inactive,–
CC(C)Cc1ccc(C(C)C(=O)OCc2ccccn2)cc1 (stereo not given),inactive,–
CC(C)=CCC/C(C)=C/CC/C(C)=C/CCC(=O)OC/C=C(\C)CCC=C(C)C,inactive,–
CCOc1c(N2CCOCC2)cnn(C)c1=O,inactive,–

Structure (SMILES),Potency,"activity change, negative = cytotoxic"
CO[C@@]1(NC(=O)CSC[C@@H](N)C(=O)O)C(=O)N2C(C(=O)O)=C(CSc3nnnn3C)CS[C@@H]21,inactive,–
CC(C)(C)c1cc(C=O)cc(C(C)(C)C)c1O,inactive,–
CC1(C)O[C@@H]2C[C@H]3[C@@H]4CCC5=CC(=O)C=C[C@]5(C)[C@@]4(F)[C@@H](O)C[C@]3(C)[C@]2(C(=O)CO)O1,inactive,–
CN1C(=O)CC(C)(c2ccccc2)C1=O (stereo not given),inactive,–
Cc1ccccc1C(=O)N1CC/C(=N\OS(=O)(=O)O)c2ccc(Cl)cc21,inactive,–
COc1ccc(/C(C)=C/C(=O)O)c(OC)c1,inactive,–
CCCCCOc1ccccc1/C(=C\SC)n1ccnc1,inactive,–
COc1cc(C=O)ccc1O,inactive,–
COc1cc2c(cc1OC)CN(C(=O)[C@H](C)N[C@@H](CCc1ccccc1)C(=O)O)[C@H](C(=O)O)C2,inactive,–
C#Cc1ccc(-c2ccccc2F)cc1,inactive,–
CC(COc1ccccc1)NN (stereo not given),inactive,–
NS(=O)(=O)c1cc2c(cc1Cl)CN(C1CCCCC1)C2=O,inactive,–
COc1ccc(CCC(C)=O)cc1,inactive,–
CN1[C@@H]2CC[C@H]1CC(NC(=O)n1c(=O)[nH]c3ccccc31)C2 (stereo not given in full),inactive,–
Oc1ccccc1,inactive,–
CC(=O)c1ccc(O)c(C(N)=O)c1,inactive,–
CCC(=O)O[C@]1(C(=O)COC)[C@@H](C)C[C@H]2[C@@H]3CCC4=CC(=O)C=C[C@]4(C)C3(F)[C@@H](O)C[C@@]21C (stereo not given in full),inactive,–
O=[N+]([O-])c1nccn1CO[C@@H](CO)[C@H](O)CO,inactive,–
O=C1CC(c2ccc(Cl)cc2)CC(=O)N1,inactive,–
Cc1ccc(Cl)c(OCC(O)CNC(C)(C)C)c1 (stereo not given),inactive,–
